# Data taken from PubChem BioAssay (NCATS).
# Values without a mark were called inactive. Inconclusive results are not listed. Activity calls are given as the source filed them. Unless noted, calls follow the shape of the dose curve; as a rule, active = well fitted curve in the direction sought with a large enough effect; inconclusive = small, poorly fitted or top-dose-only effect, or another doubt; inactive = no such curve, though single readings can be large; an effect the other way counts as inactive or inconclusive.
# Experiments:
# [1] = Counterscreen for APE1 Inhibitors: Fluorescent Dye Displacement Validation Assay (AID 1707);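 also: plate controls were ThO with dsDNA and no compound for no effect and ThO without dsDNA for full effect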
# Outline: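 Thiazole Orange displacement from dsDNA: 250 nM ThO with 50 nM TAMRA-labelled abasic-site (tetrahydrofuran) duplex in 50 mM Tris-HCl pH7.5, 50mM NaCl, 2 mM MgCl2, 0.01% Tween-20. Loss of endpoint fluorescence (ex 480 nm, em 540 nm) flags DNA binders.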
# [2] = qHTS for differential inhibitors of proliferation of Plasmodium falciparum line 7G8 (AID 1815);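 also: potency is read from the fitted curve at half-maximal effect; parasite growth measured after three days of incubation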
# [3] = qHTS for differential inhibitors of proliferation of Plasmodium falciparum line GB4 (AID 1816); conditions: Potency: Plasmodium falciparum GB4 proliferation inhibition;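 also: potency is read from the fitted curve at half-maximal effect; parasite growth measured after 72 h incubation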
# [4] = qHTS for differential inhibitors of proliferation of Plasmodium falciparum line 3D7 (AID 1876); also: potency is read from the fitted curve at half-maximal effect
# [5] = qHTS for differential inhibitors of proliferation of Plasmodium falciparum line D10 (AID 1877);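 also: potency is read from the fitted curve at half-maximal effect; parasites grown with compound for 72 h before DNA staining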
# [6] = qHTS for differential inhibitors of proliferation of Plasmodium falciparum line Dd2 (AID 1882); conditions: Potency: Plasmodium falciparum Dd2 proliferation inhibition; also: potency is read from the fitted curve at half-maximal effect; nearly all actives have a fitted effect of over 65% in size
# Outline: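 Dd2-infected erythrocytes (0.3% parasitemia, 2.5% hematocrit final) incubated with compound 72 h at 37 C, 5% CO2; lysed with saponin/Triton buffer containing SYBR Green I, incubated overnight in the dark, then read by fluorescence (485/535 nm). Normalized to 0.29 uM artemisinin and DMSO.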
# [7] = qHTS for differential inhibitors of proliferation of Plasmodium falciparum line W2 (AID 1883); conditions: Potency: Plasmodium falciparum W2 proliferation inhibition;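 also: potency is read from the fitted curve at half-maximal effect; parasites grown with compound for 72 h before lysis and staining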
# [8] = qHTS for differential inhibitors of proliferation of Plasmodium falciparum line HB3 (AID 1886); conditions: Potency: Plasmodium falciparum HB3 proliferation inhibition;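 also: potency is read from the fitted curve at half-maximal effect; parasites grown with compound for 72 h before SYBR Green readout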
# [9] = target: Ferritin light chain (Equus caballus) (UniProt P02791); experiment: qHTS Validation Assay for Identification of Novel General Anesthetics (AID 2323); also: series mostly up to about 77 µM; % is scaled to controls: 0 for no effect and ±100 for the full control effect
# Chain of Ferritin light chain (Equus caballus) (P02791 2-175 limits assumed): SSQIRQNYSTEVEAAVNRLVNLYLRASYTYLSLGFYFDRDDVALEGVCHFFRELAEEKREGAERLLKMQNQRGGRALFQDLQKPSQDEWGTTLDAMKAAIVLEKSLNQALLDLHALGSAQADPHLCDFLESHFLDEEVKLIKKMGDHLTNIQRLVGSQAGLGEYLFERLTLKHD
# Outline: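 Competitive displacement of profluorescent 1-aminoanthracene (1-AMA, 50% saturated solution in PBS) from 10 uM horse-spleen apoferritin. Compounds incubated 10 min at room temperature; fluorescence read at 380 nm excitation/535 nm emission, normalized to free 1-AMA and complex, fitted with four-parameter Hill equation.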
# [10] = target: ATP-dependent DNA helicase Q1 (Homo sapiens) (UniProt P46063); experiment: qHTS Validation Assay for Inhibitors of RecQ-Like Dna Helicase 1 (RECQ1) (AID 2353);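 also: plate controls were DMSO vehicle for no effect and enzyme-free control for full effect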
# Chain of ATP-dependent DNA helicase Q1 (Homo sapiens) (P46063 whole entry, looked up): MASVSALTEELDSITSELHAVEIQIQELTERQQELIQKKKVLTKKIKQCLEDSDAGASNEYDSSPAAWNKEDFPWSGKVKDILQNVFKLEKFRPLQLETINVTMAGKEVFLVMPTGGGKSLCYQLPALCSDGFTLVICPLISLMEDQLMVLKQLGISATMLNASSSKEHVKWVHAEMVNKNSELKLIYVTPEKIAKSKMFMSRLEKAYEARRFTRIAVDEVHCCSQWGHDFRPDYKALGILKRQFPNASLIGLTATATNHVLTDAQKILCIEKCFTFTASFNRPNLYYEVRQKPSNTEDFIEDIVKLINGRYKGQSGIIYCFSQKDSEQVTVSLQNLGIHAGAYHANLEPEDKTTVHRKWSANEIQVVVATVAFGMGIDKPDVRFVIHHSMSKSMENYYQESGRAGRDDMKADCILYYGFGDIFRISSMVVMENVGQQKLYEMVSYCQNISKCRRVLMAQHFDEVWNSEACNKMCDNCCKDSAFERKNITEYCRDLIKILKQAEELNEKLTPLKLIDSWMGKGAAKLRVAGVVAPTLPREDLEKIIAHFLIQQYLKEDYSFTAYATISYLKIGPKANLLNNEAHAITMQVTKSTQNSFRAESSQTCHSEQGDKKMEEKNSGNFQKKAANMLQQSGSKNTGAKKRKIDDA
# Outline: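 50 nM RECQ1T1 preincubated 15 min with compound in Tris pH 8.0 buffer with MgCl2, DTT, Tween-20 and 2.5 ug/ml poly(dI-dC); started with 200 nM TAMRA/BHQ-2 forked duplex and 2 mM ATP. Unwinding read as fluorescence (525/598 nm), two reads 2 h apart.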
# [11] = Validation screen for small molecules that induce DNA re-replication in MCF 10A normal breast cells (AID 463097); also: potency is read from the fitted curve at half-maximal effect; nearly all actives have a fitted effect of over 60% in size
# Outline: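 Readout: Hoechst nuclear fluorescence intensity, 405 ex / 500-530 em, by scanning plate imager; re-replication scored as increase in nuclei with elevated DNA content. Cells exposed to compound 48 hr, 37 C, 5% CO2 beforehand.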
# [12] = Quantitative high throughput screen for delayed death inhibitors of the malarial parasite plastid, 96 hour incubation (AID 488745); also: potency is read from the fitted curve at half-maximal effect; nearly all actives have a fitted effect of over 70% in size
# Outline: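 Infected erythrocytes were added to compound in Albumax-supplemented RPMI 1640 at 0.1% parasitemia and 2% hematocrit (final), incubated 96 h at 37 C under 5% CO2, then luciferase reagent was added and luminescence measured.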
# [13] = Quantitative high throughput screen for delayed death inhibitors of the malarial parasite plastid, 48 hour incubation (AID 488752); also: potency is read from the fitted curve at half-maximal effect; nearly all actives have a fitted effect of over 65% in size
# Outline: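 Readout is firefly luciferase luminescence from a reporter integrated into the parasite genome, with lower signal taken as inhibited growth. Infected red cells (0.1% parasitemia, 2% hematocrit final) are cultured with compound for one 48 h cycle at 37 C.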
# [14] = target: M-phase phosphoprotein 8 (Homo sapiens) (UniProt Q99549); experiment: qHTS Validation Assay for Inhibitors for MPP8 Chromodomain Interactions with Methylated Histone Tails (AID 488949); also: potency is read from the fitted curve at half-maximal effect; nearly all actives have a fitted effect of over 55% in size
# Outline: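 MPP8 (50 nM) was preincubated with biotinylated H3(1-18)K9me3 peptide (50 nM) in PBS pH 7.4, 0.01% Tween-20 for 30 min at room temperature, then with compounds for 30 min; binding was detected by AlphaScreen.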
# [15] = target: Transient receptor potential cation channel subfamily V member 1 (Homo sapiens) (UniProt Q8NER1); experiment: HTS Assay for Compounds that Act as Enhancers of the Vanilloid Receptor 1 (AID 488979); also: 0% is about no effect
# Chain of Transient receptor potential cation channel subfamily V member 1 (Homo sapiens) (Q8NER1 whole entry, looked up): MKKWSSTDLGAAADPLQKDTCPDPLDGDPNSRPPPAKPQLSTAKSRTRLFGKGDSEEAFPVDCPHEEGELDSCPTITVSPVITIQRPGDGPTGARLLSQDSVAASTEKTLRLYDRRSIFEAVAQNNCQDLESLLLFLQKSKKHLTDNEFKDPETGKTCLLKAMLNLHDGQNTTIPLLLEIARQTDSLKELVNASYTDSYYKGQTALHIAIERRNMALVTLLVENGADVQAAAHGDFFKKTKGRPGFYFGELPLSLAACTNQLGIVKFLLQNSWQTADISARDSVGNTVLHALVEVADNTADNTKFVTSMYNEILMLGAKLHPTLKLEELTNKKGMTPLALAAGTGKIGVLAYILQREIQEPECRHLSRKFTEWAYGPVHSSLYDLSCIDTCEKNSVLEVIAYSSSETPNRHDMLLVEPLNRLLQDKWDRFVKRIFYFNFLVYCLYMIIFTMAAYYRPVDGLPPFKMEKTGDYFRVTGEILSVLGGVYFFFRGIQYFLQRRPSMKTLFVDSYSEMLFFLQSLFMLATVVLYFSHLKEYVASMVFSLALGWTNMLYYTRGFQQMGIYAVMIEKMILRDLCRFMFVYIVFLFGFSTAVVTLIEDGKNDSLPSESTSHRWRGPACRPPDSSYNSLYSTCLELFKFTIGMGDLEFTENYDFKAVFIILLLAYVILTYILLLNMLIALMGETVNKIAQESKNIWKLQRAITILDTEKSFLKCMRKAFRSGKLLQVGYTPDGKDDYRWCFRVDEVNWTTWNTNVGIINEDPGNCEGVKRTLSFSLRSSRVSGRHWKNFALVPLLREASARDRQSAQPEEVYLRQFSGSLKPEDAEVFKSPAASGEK
# Outline: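 TRPV1 cells loaded with Fluo-8 calcium dye; compound added and Ca2+ signal (ex 480/em 520 nm) followed 3 min, then capsaicin at EC20 added and read 2 more min to detect enhancement.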
# [16] = target: Thyrotropin receptor (Homo sapiens) (UniProt P16473); experiment: qHTS Assay for Antagonists of the Thyroid Stimulating Hormone Receptor (AID 488980); also: series mostly up to about 58 µM; 0% is about no effect
# Chain of Thyrotropin receptor (Homo sapiens) (P16473 whole entry, looked up): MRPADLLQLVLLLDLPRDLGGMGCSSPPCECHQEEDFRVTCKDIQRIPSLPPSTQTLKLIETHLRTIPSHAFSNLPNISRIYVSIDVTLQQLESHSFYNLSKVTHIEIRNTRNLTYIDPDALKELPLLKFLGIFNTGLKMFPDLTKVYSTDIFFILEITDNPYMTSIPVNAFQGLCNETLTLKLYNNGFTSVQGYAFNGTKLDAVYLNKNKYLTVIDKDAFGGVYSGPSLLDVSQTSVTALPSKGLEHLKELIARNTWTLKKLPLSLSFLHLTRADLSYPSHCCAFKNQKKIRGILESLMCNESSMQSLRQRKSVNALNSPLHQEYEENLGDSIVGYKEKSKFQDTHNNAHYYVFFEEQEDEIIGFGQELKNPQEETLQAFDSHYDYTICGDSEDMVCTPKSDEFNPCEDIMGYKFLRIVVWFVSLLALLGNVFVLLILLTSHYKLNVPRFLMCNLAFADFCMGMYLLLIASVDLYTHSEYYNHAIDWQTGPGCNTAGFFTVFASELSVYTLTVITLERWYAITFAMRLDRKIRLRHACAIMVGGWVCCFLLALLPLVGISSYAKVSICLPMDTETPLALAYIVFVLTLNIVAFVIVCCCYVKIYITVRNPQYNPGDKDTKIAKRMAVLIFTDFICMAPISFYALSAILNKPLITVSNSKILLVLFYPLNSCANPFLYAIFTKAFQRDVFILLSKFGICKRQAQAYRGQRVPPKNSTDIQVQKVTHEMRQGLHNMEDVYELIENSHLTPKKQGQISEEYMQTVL
# Outline: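 HEK293 cells transfected with human TSHR, suspended in HEPES-buffered HBSS with 70 uM RO 20-1724, were treated with compounds plus TSH at EC80 (4 nM final). cAMP was measured by competitive HTRF (cryptate anti-cAMP antibody, cAMP-d2 acceptor).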
# [17] = target: Thyrotropin-releasing hormone receptor (Homo sapiens) (UniProt P34981); experiment: qHTS for Small Molecule Agonists and Allosteric Enhancers of Human TRH Receptor: Validation Screen for Agonists (AID 493127;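 active = calcium activation more than 3 SD above the typical response in the agonist read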;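 also: intracellular calcium rise by fluo-8 fluorescence before TRH EC20 addition; 0% is about no effect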); conditions: TRH receptor agonist cell assay; at 2 µM; hits give high values
# Outline: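 Cells 2000/well, 10% FCS, 18 h 33.5C/5% CO2 → fluo-8 Ca dye, RT 30 min–1.5 h → FDSS baseline 10 × 1 s → compound added → 230 cycles (1 s/cycle) agonist mode. TRH controls.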
# [18] = target: Galactokinase (Homo sapiens) (UniProt P51570); experiment: qHTS Validation Assay for Inhibitors of Human Galactokinase (GALK) (AID 493189); also: 0% is about no effect
# Chain of Galactokinase (Homo sapiens) (P51570 whole entry, looked up): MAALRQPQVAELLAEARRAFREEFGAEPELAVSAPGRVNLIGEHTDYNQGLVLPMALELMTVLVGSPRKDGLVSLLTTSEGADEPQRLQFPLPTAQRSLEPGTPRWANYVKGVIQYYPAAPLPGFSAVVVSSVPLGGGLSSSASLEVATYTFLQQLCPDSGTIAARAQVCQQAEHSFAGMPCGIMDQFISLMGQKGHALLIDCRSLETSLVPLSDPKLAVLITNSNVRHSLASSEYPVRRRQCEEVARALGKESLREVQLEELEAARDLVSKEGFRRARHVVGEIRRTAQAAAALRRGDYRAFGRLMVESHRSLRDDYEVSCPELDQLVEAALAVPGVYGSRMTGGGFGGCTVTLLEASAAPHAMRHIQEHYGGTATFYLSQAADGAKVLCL
# Outline: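 GALK (5 nM) with 35 uM ATP and 100 uM galactose in HEPES pH8.0, MgCl2, NaCl, DTT, BSA; 1 h at room temperature. Residual ATP read by Kinase-Glo Plus luminescence after 10 min.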
# [19] = target: Voltage-gated inwardly rectifying potassium channel KCNH2 (Homo sapiens) (UniProt Q12809); experiment: qHTS Assay for Small Molecule Inhibitors of the Human hERG Channel Activity (AID 588834);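 also: potency is read from the fitted curve at half-maximal effect; lower thallium flux fluorescence means stronger hERG block; nearly all actives have a fitted effect of over 50% in size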
# Chain of Voltage-gated inwardly rectifying potassium channel KCNH2 (Homo sapiens) (Q12809 whole entry, looked up): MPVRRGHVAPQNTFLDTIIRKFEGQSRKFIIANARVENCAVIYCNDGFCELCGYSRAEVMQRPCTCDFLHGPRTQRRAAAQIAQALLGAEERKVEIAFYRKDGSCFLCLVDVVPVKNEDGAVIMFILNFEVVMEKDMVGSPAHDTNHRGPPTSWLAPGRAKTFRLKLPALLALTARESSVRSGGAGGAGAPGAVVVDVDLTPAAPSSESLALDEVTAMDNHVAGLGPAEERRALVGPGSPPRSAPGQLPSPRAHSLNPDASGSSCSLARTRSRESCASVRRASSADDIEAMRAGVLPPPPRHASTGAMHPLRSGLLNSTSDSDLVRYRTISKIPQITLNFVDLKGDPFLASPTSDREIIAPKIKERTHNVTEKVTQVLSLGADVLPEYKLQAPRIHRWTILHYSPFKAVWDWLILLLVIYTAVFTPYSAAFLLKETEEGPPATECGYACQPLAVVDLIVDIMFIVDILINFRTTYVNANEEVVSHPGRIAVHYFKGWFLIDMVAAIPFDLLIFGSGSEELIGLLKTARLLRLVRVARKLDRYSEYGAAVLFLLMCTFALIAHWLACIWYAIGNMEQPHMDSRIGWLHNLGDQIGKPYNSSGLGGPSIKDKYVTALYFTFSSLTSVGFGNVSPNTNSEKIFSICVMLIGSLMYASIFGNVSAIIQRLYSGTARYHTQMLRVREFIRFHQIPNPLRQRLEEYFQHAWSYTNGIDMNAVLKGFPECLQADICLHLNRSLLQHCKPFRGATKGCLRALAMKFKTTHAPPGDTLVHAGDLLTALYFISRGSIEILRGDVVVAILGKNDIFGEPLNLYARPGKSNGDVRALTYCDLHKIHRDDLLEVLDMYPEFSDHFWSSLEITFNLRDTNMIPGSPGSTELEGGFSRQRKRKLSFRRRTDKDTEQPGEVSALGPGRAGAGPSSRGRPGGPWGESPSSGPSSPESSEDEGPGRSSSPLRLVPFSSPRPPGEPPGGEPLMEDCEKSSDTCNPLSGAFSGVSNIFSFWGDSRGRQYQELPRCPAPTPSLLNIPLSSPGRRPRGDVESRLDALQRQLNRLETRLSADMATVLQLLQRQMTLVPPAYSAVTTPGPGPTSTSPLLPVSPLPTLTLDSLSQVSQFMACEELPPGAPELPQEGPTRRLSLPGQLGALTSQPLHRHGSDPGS
# Outline: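 U2OS cells transduced with hERG via BacMam (MOI ~100), plated 2000/well, loaded with FluxOR thallium dye, compound ~10 min, then stimulation buffer; fluorescence decrease read kinetically; AC50 from Hill fits.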
# [20] = target: Rap guanine nucleotide exchange factor 3 (Homo sapiens) (UniProt O95398); experiment: Counterscreen qHTS for antagonist of cAMP-regulated guanine nucleotide exchange factor 3 (EPAC1) (AID 1645888);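 also: fluorescence loss as bound BODIPY-GDP is released from Rap1B; % of control where 0% means no effect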
# Chain of Rap guanine nucleotide exchange factor 3 (Homo sapiens) (O95398 whole entry, looked up): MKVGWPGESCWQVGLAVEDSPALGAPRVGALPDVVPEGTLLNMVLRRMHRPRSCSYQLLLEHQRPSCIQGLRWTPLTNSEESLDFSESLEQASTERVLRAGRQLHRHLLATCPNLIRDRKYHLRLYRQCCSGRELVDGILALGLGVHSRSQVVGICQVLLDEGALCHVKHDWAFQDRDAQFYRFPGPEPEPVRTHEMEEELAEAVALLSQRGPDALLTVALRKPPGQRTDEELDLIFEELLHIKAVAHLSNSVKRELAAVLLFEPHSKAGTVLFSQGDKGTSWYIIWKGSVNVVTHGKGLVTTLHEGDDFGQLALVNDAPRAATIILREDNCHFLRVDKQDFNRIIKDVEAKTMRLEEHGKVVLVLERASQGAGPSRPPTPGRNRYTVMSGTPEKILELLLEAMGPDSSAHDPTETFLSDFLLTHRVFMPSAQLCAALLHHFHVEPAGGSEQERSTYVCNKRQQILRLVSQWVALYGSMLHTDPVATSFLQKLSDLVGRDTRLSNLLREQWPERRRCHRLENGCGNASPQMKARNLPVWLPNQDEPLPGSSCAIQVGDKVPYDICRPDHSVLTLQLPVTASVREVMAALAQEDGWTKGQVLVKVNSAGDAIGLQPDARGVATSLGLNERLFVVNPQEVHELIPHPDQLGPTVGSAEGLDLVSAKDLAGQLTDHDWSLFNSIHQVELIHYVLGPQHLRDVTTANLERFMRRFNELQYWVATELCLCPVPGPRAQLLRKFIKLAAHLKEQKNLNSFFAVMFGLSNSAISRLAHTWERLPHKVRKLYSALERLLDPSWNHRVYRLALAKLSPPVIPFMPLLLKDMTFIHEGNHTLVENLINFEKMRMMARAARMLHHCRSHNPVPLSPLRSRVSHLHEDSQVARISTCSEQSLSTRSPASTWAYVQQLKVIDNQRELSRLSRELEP
# Outline: (§1)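 Rap1B–BODIPY-GDP (250 nM) with 50 uM GDP; compounds pin-transferred to 9.74 nM–152 uM final (activator) or from 7.32 nM upwards (inhibitor). Fluorescence Ex/Em 480/540 nm read at 5 and 30 min, then after adding cAMP or buffer, at room temperature.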
# [21] = target: Rap guanine nucleotide exchange factor 3 (Homo sapiens) (UniProt O95398); experiment: Counterscreen qHTS for agonist of cAMP-regulated guanine nucleotide exchange factor 3 (EPAC1) (AID 1645889); also: potency is read from the fitted curve at half-maximal effect; nearly all actives have a fitted effect of over 40% in size
# Outline: as §1
compound,measurement,setting,value
Cc1c(C)c2c(c(C)c1O)CCC(C)(CN1CCN(c3cc(N4CCCC4)nc(N4CCCC4)n3)CC1)O2 (stereo unspecified),outcome,[1],inactive
same,Potency,[2],562 nM (active)
same,Potency,[3],501 nM (active)
same,Potency,[4],891 nM (active)
same,Potency,[5],501 nM (active)
same,Potency,[6],1260 nM (active)
same,Potency,[7],355 nM (active)
same,Potency,[8],891 nM (active)
same,outcome,[9],inactive
same,outcome,[10],inactive
same,Potency,[11],4470 nM (active)
same,Potency,[12],1650 nM (active)
same,Potency,[13],1850 nM (active)
same,Potency,[14],11200 nM (active)
same,outcome,[15],inactive
same,outcome,[16],inactive
same,activation,[17],-7.62%
same,outcome,[18],inactive
same,Potency,[19],7080 nM (active)
CN1c2ccsc2/C(=N/Nc2ccccc2)CS1(=O)=O,Potency,[20],inactive
COc1ccc(C(=O)Nc2ccccc2C(=O)O)cc1NC(=O)C(c1ccccc1)c1ccccc1,Potency,[21],112000 nM (active)
